KB-V1 MDR tox = kills drug-selected multidrug resistant KB-V1 cells; KB-V1 MDR cells viability, CellTiter-Glo, 72 h; Potency, µM (highest dose often 46.1 µM), actives largely listed as cytotoxic; actives 3.4% (n = 400,000); AID 1347076; note: nearly all actives have a fitted effect of over 60% in size
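Cytotoxicity via CellTiter-Glo luminescence after 72 h compound exposure at 37 degrees C. Cells: drug-selected KB-V1 line, DMEM phenol-red free plus 10% FBS. Compounds tested at multiple concentrations; normalized data fitted to concentration-effect curves.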
MCF10A rereplic = DNA re-replication induction in MCF 10a cells; MCF 10A DNA re-replication, Hoechst nuclear intensity, 48 h; Potency, µM (series often up to 46.1 µM), actives largely listed as activators; actives 2.9% (n = 350,000); AID 624296; note: nearly all actives have a fitted effect of over 50% in size
HT1080 IDH1KD tx = HT-1080 IDH1 knockdown cell toxicity (counter line); Potency, µM (highest dose often 46.1 µM), most hits filed as cytotoxic; AID 686971; HT-1080 IDH1 knockdown viability, ATP luminescence, 48 h; actives 2% (n = 360,000)
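HT-1080-IDH1KD cells (IDH1 knocked down), 750/well in RPMI with 5% FBS, treated with compound 48 h at 37 degrees C. Viability by CellTiter-Glo luminescence, normalised to DMSO and no-cell wells; concentration-response curves classed.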
KB-3-1 tox = kills parental KB-3-1 adenocarcinoma cells; KB-3-1 viability, CellTiter-Glo ATP luminescence, 72 h; actives 1.4% (n = 400,000); Potency, µM (highest dose often 46.1 µM), actives largely listed as cytotoxic; note: nearly all actives have a fitted effect of over 60% in size
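Multi-concentration cytotoxicity screen in KB-3-1 cells grown in DMEM lacking phenol red with 10% FBS. After 72 h at 37 °C with compound, ATP-dependent luminescence was recorded.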
SW480 rerep = inducers of DNA re-replication in SW480 colon cancer cells; Potency, µM (highest dose often 46.1 µM), usual class: activators; actives 1.8% (n = 340,000); SW480 DNA re-replication, Hoechst DNA content imaging, 48 h; AID 624297; note: nearly all actives have a fitted effect of over 55% in size
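Compounds, transferred as 23 nL by pin tool, were incubated with cells for 48 hr; DNA content per nucleus was then quantified by Hoechst staining and fluorescence plate imaging.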
HT1080-NT tox = kills 2HG-producing HT-1080-NT fibrosarcoma cells; actives 1.6% (n = 360,000); HT-1080-NT fibrosarcoma viability, CellTiter-Glo ATP luminescence, 48 h; Potency, µM (series often up to 46.1 µM), most hits filed as cytotoxic;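 note: NT is the 2HG producing partner of a matched IDH1 knockdown line; nearly all actives have a fitted effect of over 55% in size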
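A 48-hour cytotoxicity screen used HT-1080-NT cells plated 2 hours before compound delivery. ATP-based CellTiter-Glo luminescence measured viability, normalized to DMSO and no-cell controls.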
A number is an active result; – = inactive; ? = inconclusive; · = not tested or not shown; [ ] = dose if it differs, or a comment. An excerpt weighted towards active compounds, which were near 8% of everything screened. Calls come from the whole dose curve; as a rule, active = well fitted curve in the direction sought with a large enough effect; inconclusive = small, poorly fitted or top-dose-only effect, or another doubt; inactive = no such curve, though single readings can be large; an effect the other way counts as inactive or inconclusive.

SMILES	KB-V1 MDR tox	MCF10A rereplic	HT1080 IDH1KD tx	KB-3-1 tox	SW480 rerep	HT1080-NT tox
CN(C)CCN1CC(O)=C(c2nc3ccccc3s2)C1=N	–	18.4µM	–	–	–	–
COc1ccc(-c2cc(C(=O)N3CC4(C)CC3CC(C)(C)C4)no2)cc1 (centres undefined)	–	–	–	?	–	–
Cc1cn([C@@H](CCCCNC(=O)OC(C)(C)C)C(=O)NCCCCCCCCCCC(=O)N2CCN(C(=O)OC(C)(C)C)CC2)nn1	–	?	?	?	–	21µM
O=C1NC(Cc2ccccc2)C(=O)Nc2ccc(Br)cc21 (centres undefined)	–	–	–	–	–	–
C#CC[N+]1(CC#Cc2ccccc2)CCCCC1	–	–	–	–	–	–
CCOC(=O)c1cnc(-n2nc(C)cc2C)nc1NCc1ccccc1	0.92µM	20.6µM	–	?	?	–
Cc1cc(C)n2c(Nc3ccccc3)c(-c3ccccc3)nc2n1	–	·	·	–	·	·
CCc1ccccc1Nc1nc(N)nc(COC(=O)c2cccn2C)n1	15µM	?	6.3µM	–	–	?
CCOc1cc(NS(=O)(=O)c2ccccc2)c(OCC)cc1NC(=O)c1ccco1	14.6µM	–	–	–	–	–
COc1ccc(CNC(=O)CSc2ncc(S(=O)(=O)c3ccc(C)c(Cl)c3)c(=O)[nH]2)cc1	–	·	·	–	·	·
CCOC(=O)C1CCN(C(=O)Cn2c(=O)oc3cc(S(=O)(=O)N4CCC(C)CC4)ccc32)CC1	–	·	·	–	·	·
O=C1N=C2SCCN2C(=O)C1Cc1ccc(Cl)cc1 (centres undefined)	·	–	·	·	–	·
Cc1cc2nccc(/C=C/c3ccc(N(C)C)cc3)c2cc1C	–	·	·	–	·	·
C=C1CC[C@H](O)C/C1=C/C=C1\CCC[C@]2(C)[C@@H]([C@H](C)CCCC(C)(C)O)CC[C@@H]12	·	10.6µM	·	·	–	·
Cc1ncc(CO)c2c1Oc1nc(-c3ccccc3)nc(SCC(=O)N3CCOCC3)c1C2	–	–	–	–	–	–
COCC(=O)Nc1cc(Sc2ccccc2)ccc1N=C(NC(=O)OC)NC(=O)OC	·	7.5µM	·	·	17µM	·
COc1cccc(CNS(=O)(=O)c2ccc3c(c2)C(C(C)C)C(=O)N3)c1 (centres undefined)	–	·	·	?	·	·
CCN(CC)c1ccc(CN(C(=O)c2cc(=O)c3ccccc3o2)C2CCS(=O)(=O)C2)cc1 (centres undefined)	–	·	·	–	·	·
CC(=O)Nc1ccc(/C=C/C(=O)c2ccc(-n3nncc3-c3ccccc3)cc2)cc1	–	·	·	–	·	·
CCCn1c(NC(=O)C2CCN(S(=O)(=O)c3cccs3)CC2)nc2ccccc21	?	?	?	23µM	–	?
O=C(c1ccc2c(c1)OCCO2)C1CCN(C(=O)c2ccc(F)c(F)c2)CC1	5.8µM	–	?	?	–	–
COc1ccc(S(=O)(=O)n2nc(OC(=O)c3c(-c4ccccc4Cl)noc3C)cc2N)cc1	–	1.6µM	?	?	–[9.22 µM]	?
Clc1cccc(OCCN2CCN(CCOc3cccc(Cl)c3)CC2)c1	–	?	?	16.4µM	?	?
CCOc1ccc(N(Cc2cc3cc(C)ccc3[nH]c2=O)C(=O)c2cccc(Cl)c2)cc1	–	·	·	–	·	·
O=C1C=C(Nc2cccc(Cl)c2)CC(c2ccco2)C1 (centres undefined)	?	–	–	–	–	–
Cc1noc(C)c1COc1ccc(C(=O)N2CCN(S(=O)(=O)c3ccc(Cl)cc3)CC2)cc1	–	–	–	–	–	–
CN(Cc1ccccc1)c1ccc2cc(S(=O)(=O)N3CCCCC3)ccc2n1	?	·	·	–	·	·
CC(=O)c1cccc(NC(=O)Cc2ccc(NC(=O)N3CCCCc4ccccc43)cc2)c1	–	·	·	–	·	·
O=C(O)C1C(c2ccccc2)C(C(=O)OCc2ccco2)C1c1ccccc1 (centres undefined)	–	–	–	–	–	–
COc1cc(C(=O)Nc2cc(C(F)(F)F)ccc2Cl)cc(OC)c1OC	21µM	–	–	–	–	–

Assay outcomes from PubChem.
